A short description of test [1]: NCI Yeast Anticancer Drug Screen. Data for the rad50 strain (AID 155).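 Also: 0% = growth of vehicle-only cultures of the same strain.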 The settings on record: S. cerevisiae rad50 strain growth inhibition, active compounds read high. The gist of the method: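 A DNA repair-deficient yeast mutant serves as the test organism; compound-induced growth inhibition is calculated against vehicle-treated cells.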
Test [2] in a line: NCI Yeast Anticancer Drug Screen. Data for the mec2-1 strain (AID 157). The settings on record: S. cerevisiae mec2-1 strain, active compounds read high. The gist of the method:
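Growth inhibition is read against vehicle-treated controls after compound exposure of the mec2-1 yeast strain, which is defective in DNA damage repair or cell cycle control.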

Test [3] can be described thus: NCI Yeast Anticancer Drug Screen. Data for the sgs1 mgt1 strain (AID 161).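 Also: 0% = growth of cultures given vehicle only.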 The settings on record: S. cerevisiae sgs1 mgt1 strain, active compounds read high. The gist of the method: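 Percent growth inhibition was derived by comparing compound-exposed mutant yeast with vehicle-exposed cultures. The strain carries alterations in DNA damage repair.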
Test [4] in a line: NCI Yeast Anticancer Drug Screen. Data for the cln2 rad14 strain (AID 165).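 Also: 0% = growth equal to vehicle treated cultures.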 The settings on record: S. cerevisiae cln2 rad14 strain, active compounds read high. The gist of the method: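 Growth inhibition, relative to vehicle-treated controls, is the read-out. The test organism is a yeast strain with defined genetic alterations, cln2 rad14.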
The nature of test [5]: NCI Yeast Anticancer Drug Screen. Data for the bub3 strain (AID 167). The settings on record: S. cerevisiae bub3 mutant strain, active compounds read high. The gist of the method: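 Inhibition values come from growth of compound-treated mutant yeast normalised to vehicle-treated controls.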
Test [6] can be described thus: NCI Yeast Anticancer Drug Screen. Data for the mlh1 rad18 strain (AID 175). The settings on record: S. cerevisiae mlh1 rad18 strain growth inhibition, active compounds read high. The gist of the method:
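Cells of a genetically altered yeast strain, deficient in DNA damage repair, were treated with compound. Their growth was then compared with that of vehicle-treated cultures to give inhibition.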

[7] abbreviates: at 5.0 µM (retest, dose inferred, filed as 0.5).
The mark [8] stands for this setting: at 50.0 µM (retest, dose inferred, filed as 5.0).

Molecules are shown by their SMILES. About 79,000 compounds went through this panel and 15% of them were active in at least one assay; those are over-represented in the sample as a whole. Values without a mark were called inactive. The source made the active and inactive calls. Rule as the data show it: active = growth inhibition above about 70%; inactive = the rest.

With `CCCCCCCCCCCCNC(=O)C[n+]1cccc(C(N)=O)c1`, the growth inhibition in test [1] (setting [7]) was 3%; in test [1] (setting [8]), 88% (active); in test [1] (at 50.0 µM), 79% (active); in test [2] (setting [7]) it was -3%; in test [2] (setting [8]), 90% (active); in test [2] (at 50.0 µM) it was 19.8%. Moreover, the growth inhibition in test [3] (setting [7]) is -2%; in test [3] (setting [8]), 97% (active); in test [3] (at 50.0 µM) it was -2.6%; in test [4] (setting [7]), -6%; in test [4] (setting [8]), 67%; in test [4] (at 50.0 µM), 36.4%. For the same molecule, the growth inhibition in test [5] (setting [7]) is -9%; in test [5] (setting [8]) it was 76% (active); in test [5] (at 50.0 µM), 50.8%; in test [6] (setting [7]), -1%; in test [6] (setting [8]) it was 85% (active); in test [6] (at 50.0 µM), 51.4%.
Regarding `CC(C)C(OC(=O)c1ccc(NCC2=CC(=O)C=CC2=O)cc1)C(C)C`, the growth inhibition in test [1] (setting [7]) was 22%; in test [1] (setting [8]), 37%; in test [1] (at 50.0 µM), 17%; in test [2] (setting [7]) it was 15%; in test [2] (setting [8]), 40%; in test [2] (at 50.0 µM), 11.3%. Also, the growth inhibition in test [3] (setting [7]) is 23%; in test [3] (setting [8]), 53%; in test [3] (at 50.0 µM) it was 73% (active); in test [4] (setting [7]) it was 21%; in test [4] (setting [8]), 32%; in test [4] (at 50.0 µM) it was 73.8% (active). Further, the growth inhibition was 27% in test [5] (setting [7]); 61% in test [5] (setting [8]); 70.5% (active) in test [5] (at 50.0 µM); 17% in test [6] (setting [7]); 44% in test [6] (setting [8]); -10.4% in test [6] (at 50.0 µM).
Consider `O=C(O)C1CCc2ccc3ccccc3c2C1c1cccc2ccccc12` (stereo not given), for which the growth inhibition in test [1] (setting [7]) was 42%; in test [1] (setting [8]) it was 98% (active); in test [1] (at 50.0 µM), 98.1% (active); in test [2] (setting [7]), 36%; in test [2] (setting [8]), 98% (active); in test [2] (at 50.0 µM) it was 98% (active). Also, the growth inhibition was 32% in test [3] (setting [7]); 98% (active) in test [3] (setting [8]); 97.7% (active) in test [3] (at 50.0 µM); 61% in test [4] (setting [7]); 98% (active) in test [4] (setting [8]); 97% (active) in test [4] (at 50.0 µM). The growth inhibition was 40% in test [5] (setting [7]); 98% (active) in test [5] (setting [8]); 97% (active) in test [5] (at 50.0 µM); 52% in test [6] (setting [7]); 98% (active) in test [6] (setting [8]); 98% (active) in test [6] (at 50.0 µM).
On to `CC(C)(C)OC(=O)NCCNC(=O)CN(CC(=O)O)C1CCCCC1N(CC(=O)O)CC(=O)O` (stereo not given), for which the growth inhibition is -16% in test [1] (setting [7]); 59% in test [1] (setting [8]); 50.4% in test [1] (at 50.0 µM); -7% in test [2] (setting [7]); 52% in test [2] (setting [8]); 62.3% in test [2] (at 50.0 µM). Further, the growth inhibition is 1% in test [3] (setting [7]); 46% in test [3] (setting [8]); 61.6% in test [3] (at 50.0 µM); -21% in test [4] (setting [7]); 46% in test [4] (setting [8]); 15.9% in test [4] (at 50.0 µM). Further, the growth inhibition was 0% in test [5] (setting [7]); 75% (active) in test [5] (setting [8]); 66.2% in test [5] (at 50.0 µM); -10% in test [6] (setting [7]); 66% in test [6] (setting [8]); 74.5% (active) in test [6] (at 50.0 µM).
`Clc1ccccc1C(Cc1c(Cl)cccc1Cl)Cn1ccnc1` (stereo not given): the growth inhibition in test [1] (setting [7]) was 74% (active); in test [1] (setting [8]), 78% (active); in test [1] (at 50.0 µM) it was 99.8% (active); in test [2] (setting [7]) it was 58%; in test [2] (setting [8]), 78% (active); in test [2] (at 50.0 µM), 99.8% (active). Also, the growth inhibition is 70% (active) in test [3] (setting [7]); 91% (active) in test [3] (setting [8]); 99.8% (active) in test [3] (at 50.0 µM); 62% in test [4] (setting [7]); 86% (active) in test [4] (setting [8]); 98.8% (active) in test [4] (at 50.0 µM). In addition, the growth inhibition in test [5] (setting [7]) was 75% (active); in test [5] (setting [8]) it was 95% (active); in test [5] (at 50.0 µM), 99.7% (active); in test [6] (setting [7]) it was 77% (active); in test [6] (setting [8]) it was 92% (active); in test [6] (at 50.0 µM), 99.8% (active).
On to `c1ccc([Si](C[CH2][Sn]([c]2ccccc2)([c]2ccccc2)[c]2ccccc2)(c2ccccc2)c2ccc([Si](C[CH2][Sn]([c]3ccccc3)([c]3ccccc3)[c]3ccccc3)(c3ccccc3)c3ccccc3)cc2)cc1`, for which the growth inhibition in test [1] (setting [7]) was 99% (active); in test [1] (setting [8]), 98% (active); in test [1] (at 50.0 µM), 77.3% (active); in test [2] (setting [7]), 99% (active); in test [2] (setting [8]), 99% (active); in test [2] (at 50.0 µM), 89.5% (active). Further, the growth inhibition in test [3] (setting [7]) was 100% (active); in test [3] (setting [8]), 98% (active); in test [3] (at 50.0 µM), 71.9% (active); in test [4] (setting [7]), 99% (active); in test [4] (setting [8]) it was 98% (active); in test [4] (at 50.0 µM), 83.8% (active). The growth inhibition was 99% (active) in test [5] (setting [7]); 98% (active) in test [5] (setting [8]); 97.6% (active) in test [5] (at 50.0 µM); 99% (active) in test [6] (setting [7]); 98% (active) in test [6] (setting [8]); 73.1% (active) in test [6] (at 50.0 µM).
For `O=C(O)c1ccccc1/C=C1\Cc2ccc3c(c2C1=O)CCCC3`, the growth inhibition in test [1] (setting [7]) is 18%; in test [1] (setting [8]), 18%; in test [1] (at 50.0 µM), 81.6% (active); in test [2] (setting [7]), 6%; in test [2] (setting [8]), 6%; in test [2] (at 50.0 µM), 83.1% (active). Further, the growth inhibition in test [3] (setting [7]) is 6%; in test [3] (setting [8]), 6%; in test [3] (at 50.0 µM) it was 81.3% (active); in test [4] (setting [7]), -4%; in test [4] (setting [8]) it was -4%; in test [4] (at 50.0 µM), 85.5% (active). The growth inhibition was -5% in test [5] (setting [7]); -5% in test [5] (setting [8]); 81.5% (active) in test [5] (at 50.0 µM); 12% in test [6] (setting [7]); 12% in test [6] (setting [8]); 79.9% (active) in test [6] (at 50.0 µM).
Turning to `N=C(N)c1ccc(Oc2ccc(Oc3ccc(C(=N)N)cc3)cc2)cc1`, the growth inhibition in test [1] (setting [7]) is 43%; in test [1] (setting [8]), 69%; in test [1] (at 50.0 µM), 70.8% (active); in test [2] (setting [7]), 39%; in test [2] (setting [8]), 68%; in test [2] (at 50.0 µM) it was 83.8% (active). Moreover, the growth inhibition in test [3] (setting [7]) was 59%; in test [3] (setting [8]), 89% (active); in test [3] (at 50.0 µM), 81.2% (active); in test [4] (setting [7]), 50%; in test [4] (setting [8]), 80% (active); in test [4] (at 50.0 µM), 64.6%. For the same molecule, the growth inhibition was 53% in test [5] (setting [7]); 79% (active) in test [5] (setting [8]); 65.7% in test [5] (at 50.0 µM); 57% in test [6] (setting [7]); 90% (active) in test [6] (setting [8]); 81.5% (active) in test [6] (at 50.0 µM).
Regarding `N#CC1=CN(Cc2ccccc2)C(C#Cc2ccccc2)C=C1` (stereo not given), the growth inhibition was 1% in test [1] (setting [7]); -1% in test [1] (setting [8]); 58.9% in test [1] (at 50.0 µM); -1% in test [2] (setting [7]); 9% in test [2] (setting [8]); 88.2% (active) in test [2] (at 50.0 µM). Besides, the growth inhibition was 2% in test [3] (setting [7]); 8% in test [3] (setting [8]); 82.2% (active) in test [3] (at 50.0 µM); -2% in test [4] (setting [7]); -7% in test [4] (setting [8]); 15.4% in test [4] (at 50.0 µM). Moreover, the growth inhibition in test [5] (setting [7]) was -2%; in test [5] (setting [8]) it was 0%; in test [5] (at 50.0 µM), 91% (active); in test [6] (setting [7]) it was -2%; in test [6] (setting [8]), 4%; in test [6] (at 50.0 µM) it was 83.2% (active).
Consider `CCOC(=O)c1cc(C)c(O)c(C(=O)OCC)c1`, for which the growth inhibition was -9% in test [1] (setting [7]); 4% in test [1] (setting [8]); -0.45% in test [1] (at 50.0 µM); -12% in test [2] (setting [7]); -27% in test [2] (setting [8]); 16.1% in test [2] (at 50.0 µM). In addition, the growth inhibition in test [3] (setting [7]) is 1%; in test [3] (setting [8]), 22%; in test [3] (at 50.0 µM), 0.65%; in test [4] (setting [7]) it was 26%; in test [4] (setting [8]), 31%; in test [4] (at 50.0 µM), 6.8%. Further, the growth inhibition is 13% in test [5] (setting [7]); 27% in test [5] (setting [8]); 52.4% in test [5] (at 50.0 µM); -28% in test [6] (setting [7]); -9% in test [6] (setting [8]); -10.8% in test [6] (at 50.0 µM).

The values above are taken from PubChem BioAssay (NCI).
